{"source": "PubChem BioAssay (NCATS)", "key": {"[1]": {"test_system": "Zika virus NS2B-NS3 protease (unlinked complex)", "experiment": "Primary screen GU Rhodamine qHTS for Zika virus inhibitors: Unlinked NS2B-NS3 protease assay (AID 1347159); note: nearly all actives have a fitted effect of over 60% in size; note: potency is the fitted concentration of half-maximal effect", "procedure,_shortened": "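Noncovalent NS2B hydrophilic domain/NS3 protease complex (25 nM final) in 10 mM Tris-HCl pH 8.0, 0.01% Tween 20, preincubated 15 min with compounds (up to 114 microM), then 1.5 microM Rhodamine110 substrate. Fluorescence change over 15 min fitted to 4-parameter Hill.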"}, "[2]": {"test_system": "Zika virus NS2B-NS3 protease (linked construct)", "experiment": "Primary screen NINDS Rhodamine qHTS for Zika virus inhibitors (AID 1347160); note: nearly all actives have a fitted effect of over 55% in size", "conditions": "outcome: at 57.1 µM (top of the series) unless noted", "procedure,_shortened": "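Purified NS2B-NS3 protease with the NS2B hydrophilic domain joined by a flexible linker (25 nM) in 10 mM Tris-HCl pH 8.0, 0.01% Tween 20, preincubated 15 min at RT with compound; Rhodamine110 peptide substrate 1.5 µM; fluorescence change over 15 min; 4-parameter Hill fit.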"}, "[3]": {"biological_target": "N-terminal Xaa-Pro-Lys N-methyltransferase 1 (Homo sapiens) (UniProt Q9BV86)", "sequence (Q9BV86 whole entry, looked up)": "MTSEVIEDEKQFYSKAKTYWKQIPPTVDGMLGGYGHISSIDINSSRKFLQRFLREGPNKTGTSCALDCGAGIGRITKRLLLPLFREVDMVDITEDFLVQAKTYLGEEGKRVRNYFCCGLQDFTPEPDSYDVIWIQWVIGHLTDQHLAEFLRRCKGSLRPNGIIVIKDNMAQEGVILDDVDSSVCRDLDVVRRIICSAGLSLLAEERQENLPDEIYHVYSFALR", "experiment": "qHTS Assay for Inhibitors of N-terminal methyltransferase 1 (NTMT1): LOPAC validation of the NTMT1 SAHH-coupled ThioGlo3 Assay (AID 1347143);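 note: SAH from peptide methylation measured as thiol fluorescence via SAHH coupling and ThioGlo3; nearly all actives have a fitted effect of over 70% in size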; note: potency is the fitted concentration of half-maximal effect", "procedure,_shortened": "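Recombinant human NTMT1 (125nM) was pre-incubated 1 min at room temperature with compounds over a concentration range, then a mix of 100uM SAM, 10uM SAHH and 15uM ThioGlo3 (concentrations in added reagent) was added. ThioGlo3 fluorescence (ex 340/em 450nm) after 30 min was normalized to the initial reading.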"}, "[4]": {"test_system": "Zika virus NS2B-NS3 protease", "experiment": "Primary screen GU AMC qHTS for Zika virus inhibitors (AID 1347154); note: nearly all actives have a fitted effect of over 70% in size", "procedure,_shortened": "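Unlinked Zika NS2B hydrophilic domain–NS3 protease complex at 25 nM in 10 mM Tris-HCl pH 8.0, 0.01% Tween 20, with an AMC peptide substrate. Fluorescence change (340/450 nm) over 15 min at room temperature, normalized to controls, fitted to 4-parameter Hill.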"}, "[5]": {"test_system": "Zika virus NS2B-NS3 protease (unlinked)", "experiment": "Optimization of GU AMC qHTS for Zika virus inhibitors: Unlinked NS2B-NS3 protease assay (AID 1347151); note: nearly all actives have a fitted effect of over 80% in size", "procedure,_shortened": "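Percent inhibition is derived from the 15-min change in AMC fluorescence, normalized against no-inhibitor and no-enzyme controls, then fitted to a 4-parameter Hill curve. Aprotinin was the intraplate control.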"}, "[6]": {"test_system": "Zika virus NS2B-NS3 protease (linked construct)", "experiment": "Confirmatory screen NINDS AMC qHTS for Zika virus inhibitors (AID 1347152); note: top concentration of the series differs between compounds; nearly all actives have a fitted effect of over 70% in size", "procedure,_shortened": "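In this dose-response qHTS, AMC release from 10 microM Bz-Nle-KRR-AMC by 1 nM linked protease is measured over 15 minutes (about 20% conversion) at pH 8.0. Percent inhibition is fitted to a 4-parameter Hill curve.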"}, "[7]": {"test_system": "Zika virus NS2B-NS3 protease (unlinked complex)", "experiment": "Confirmatory screen GU AMC qHTS for Zika virus inhibitors (AID 1347153); note: nearly all actives have a fitted effect of over 70% in size", "procedure,_shortened": "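Unlinked NS2B-NS3 complex (25 nM) in 10 mM Tris-HCl pH 8.0, 0.01% Tween 20 preincubated 15 min with compound, then 10 microM Bz-Nle-KRR-AMC (Km 18.3 µM). Fluorescence change over 15 min, normalized, Hill-fitted.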"}}, "note": "Inconclusive results are not listed. Where a call stands in place of a potency, no number is given. Activity calls are given as the source filed them. Calls come from the whole dose curve; as a rule, active = well fitted curve in the direction sought with a large enough effect; inconclusive = small, poorly fitted or top-dose-only effect, or another doubt; inactive = no such curve, though single readings can be large; an effect the other way counts as inactive or inconclusive."}
{"smiles": "O=C1Cc2cc(CCN3CCN(c4nsc5ccccc45)CC3)c(Cl)cc2N1", "values": [{"measurement": "Potency", "setting": "[1]", "result": "inactive"}, {"measurement": "outcome", "setting": "[2]", "result": "inactive"}]}
{"smiles": "CC[C@@]1(O)C(=O)OCc2c1cc1n(c2=O)Cc2cc3c(CN(C)C)c(O)ccc3nc2-1", "values": [{"measurement": "Potency", "setting": "[1]", "result": "20 µM (active)"}]}
{"smiles": "CS(=O)(=O)CCNCc1ccc(-c2ccc3ncnc(Nc4ccc(OCc5cccc(F)c5)c(Cl)c4)c3c2)o1", "values": [{"measurement": "outcome", "setting": "[2]", "result": "inactive"}]}
{"smiles": "N[C@@H](Cc1c[nH]c2ccc(O)cc12)C(=O)O", "values": [{"measurement": "Potency", "setting": "[3]", "result": "50.1 µM (active)"}, {"measurement": "Potency", "setting": "[4]", "result": "inactive"}]}
{"smiles": "Cc1cc(C(C)(C)C)c(O)c(C)c1CC1=NCCN1", "values": [{"measurement": "Potency", "setting": "[3]", "result": "inactive"}, {"measurement": "Potency", "setting": "[5]", "result": "inactive"}, {"measurement": "Potency", "setting": "[4]", "result": "inactive"}, {"measurement": "Potency", "setting": "[1]", "result": "inactive"}, {"measurement": "outcome", "setting": "[2]", "result": "inactive"}]}
{"smiles": "Clc1ccccc1C(c1ccccc1)(c1ccccc1)n1ccnc1", "values": [{"measurement": "Potency", "setting": "[3]", "result": "inactive"}, {"measurement": "Potency", "setting": "[4]", "result": "inactive"}]}
{"smiles": "Clc1ccc2c(c1)C(N1CCNCC1)=Nc1ccccc1O2", "values": [{"measurement": "Potency", "setting": "[3]", "result": "inactive"}, {"measurement": "Potency", "setting": "[5]", "result": "inactive"}, {"measurement": "Potency", "setting": "[4]", "result": "inactive"}, {"measurement": "Potency", "setting": "[1]", "result": "inactive"}, {"measurement": "outcome", "setting": "[2]", "result": "inactive"}]}
{"smiles": "CC(C)(C)C(=O)Oc1ccc(S(=O)(=O)Nc2ccccc2C(=O)NCC(=O)O)cc1", "values": [{"measurement": "Potency", "setting": "[3]", "result": "inactive"}, {"measurement": "Potency", "setting": "[6]", "result": "inactive"}, {"measurement": "Potency", "setting": "[7]", "result": "inactive"}, {"measurement": "Potency", "setting": "[4]", "result": "inactive"}]}
{"smiles": "COc1ccccc1OCC(O)CN1CCN(CC(=O)Nc2c(C)cccc2C)CC1", "note": "(stereo not drawn)", "values": [{"measurement": "Potency", "setting": "[5]", "result": "inactive"}, {"measurement": "Potency", "setting": "[4]", "result": "inactive"}]}
{"smiles": "Cc1cn([C@H]2C[C@H](N=[N+]=[N-])[C@@H](CO)O2)c(=O)[nH]c1=O", "values": [{"measurement": "Potency", "setting": "[4]", "result": "inactive"}]}
{"smiles": "CCC1(C)CC(=O)NC1=O", "note": "(stereo not drawn)", "values": [{"measurement": "Potency", "setting": "[3]", "result": "inactive"}, {"measurement": "Potency", "setting": "[5]", "result": "inactive"}, {"measurement": "Potency", "setting": "[4]", "result": "inactive"}]}
{"smiles": "Nc1c2c(nc3ccccc13)CCCC2", "values": [{"measurement": "Potency", "setting": "[4]", "result": "inactive"}]}
{"smiles": "CC1(CN2CCC(n3c(=O)[nH]c4ccccc43)CC2)OCc2ccccc2-n2cccc21", "note": "(stereo not drawn)", "values": [{"measurement": "Potency", "setting": "[4]", "result": "inactive"}]}
{"smiles": "C[C@](N)(Cc1ccc(O)c(O)c1)C(=O)O", "values": [{"measurement": "Potency", "setting": "[5]", "result": "inactive"}]}
{"smiles": "CCCNCC(O)COc1ccccc1C(=O)CCc1ccccc1", "note": "(stereo not drawn)", "values": [{"measurement": "Potency", "setting": "[5]", "result": "inactive"}, {"measurement": "Potency", "setting": "[4]", "result": "inactive"}]}
